Screens from PubChem BioAssay.
Sampled rows, rich in hits. Any-hit rate of the full collection: about 3.5%.
ANO1 activ – activates or potentiates the mouse TMEM16A chloride channel. HEK293 TMEM16A/YFP-H148Q/I152L, iodide quench fluorescence; active compounds read low. B-score at 10 µM. actives 0.3% (n = 340,000). AID 623877;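 active = fluorescence-ratio B-score plate-corrected deviation score at least 3 library SD below zero, with starting fluorescence score within 5 deviations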;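 note: channel opened by trigger with iodide after compound preincubation; score built on the fluorescence ratio of max minus min over baseline; more negative score means more quench and so TMEM16A activation or potentiation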
KCNK9 block – human KCNK9 channel inhibition; HEK293 KCNK9, FluxOR thallium flux fluorescence; active compounds read low; B-score at 10 µM; actives 1.2% (n = 310,000); Q9NPC2;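 active = ratio B-score over 3 SD below the library mean, with starting fluorescence within 5 SD of its mean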;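 note: negative B-score means less thallium flux so channel inhibition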
TMEM16A inh – blocks the mouse calcium-activated chloride channel TMEM16A; Q8BHY3; HEK293 TMEM16A/YFP iodide influx fluorescence, ionomycin; normalized B-score (activity score, 25-100; higher = stronger inhibition) at 10 µM; actives 1.2% (n = 310,000);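 active = ratio plate-corrected score three or more library SD toward inhibition, starting fluorescence score within five deviations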;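 note: score derived from kinetic fluorescence span divided by baseline fluorescence per well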
Kir21 block – inhibitors of mouse Kir2.1 inward-rectifier potassium channel. HEK293-Kir2.1, FluxOR thallium flux fluorescence; active compounds read low. actives 0.85% (n = 310,000). P35561. AID 1672. B-score at 10 µM;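 active = fluorescence ratio B-score at or below minus 3 SD of library scores, with starting-brightness B-score within 2 SD, cut at about -4.2 in these data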;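 note: channel flux triggered by added potassium and thallium sulfate stimulus; B-score of peak minus minimum fluorescence over baseline after thallium stimulus; more negative B-score means stronger Kir2.1 block with less thallium influx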
KCNK3 inh – human KCNK3 channel inhibition, primary screen; O14649; CHO-KCNK3 thallium flux, FluxOR fluorescence; active compounds read low; actives 0.84% (n = 340,000); AID 602410; B-score at 10 µM;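 active = B-score under library mean minus 4 SD, starting fluorescence ratio at most library mean plus 5 SD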;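 note: more negative B-score means stronger inhibition of thallium flux through KCNK3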
TMEM16A reconf – re-confirmation of mouse TMEM16A chloride channel inhibitors | inhibition, % at 10 µM | HEK293 TMEM16A/YFP-H148Q, iodide quench fluorescence; ionomycin added to raise cell calcium | shares compounds with TMEM16A inh | actives 39% (n = 2,300) | AID 652189;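 active = mean duplicate percent inhibition, scaled so buffer wells are 0 and the reference blocker 100, over three buffer SD above buffer mean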
TMEM16A Ca cntr – alters calcium mobilization in TMEM16A HEK293 cells, counter-screen; shares compounds with TMEM16A inh; TMEM16A/YFP HEK293, Fluo4 calcium mobilization; calcium response (% of ionomycin), % at 10 µM; actives 2% (n = 2,300); AID 652231;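 active = duplicate-averaged calcium signal over 20% of the ionomycin maximum, relative to buffer baseline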;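 note: each well's signal is peak minus trough fluorescence divided by its pre-addition baseline; 0% = buffer wells and 100% = ionomycin wells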
Parental YFP cnt – parental YFP-HEK293 iodide quench counter-screen activity; shares compounds with TMEM16A inh; ionomycin; YFP ratio F(max-min)/F0 at 10 µM; 2,300 tested, under 10 active; AID 652233;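 active = yellow fluorescent protein signal ratio exceeding the buffer control mean by over 5 SD of those controls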;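 note: ratio is mean of duplicate wells from kinetic YFP trace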
ClC-1 rat inh – selectivity of TMEM16A inhibitors: inhibition of rat ClC-1 chloride channel; AID 652236; CHO ClC-1-YFP, iodide influx fluorescence quench; iodide control reads 0, buffer control 100; ratio percent, % at 10 µM; shares compounds with TMEM16A inh; 2,300 tested, under 10 active;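 active = duplicate-mean ratio percent above the mean of iodide-only control wells, which defines zero, plus 5 of their SD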;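 note: higher percent means stronger block of ClC-1 iodide influx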
Target sequence (P35524 whole entry, looked up): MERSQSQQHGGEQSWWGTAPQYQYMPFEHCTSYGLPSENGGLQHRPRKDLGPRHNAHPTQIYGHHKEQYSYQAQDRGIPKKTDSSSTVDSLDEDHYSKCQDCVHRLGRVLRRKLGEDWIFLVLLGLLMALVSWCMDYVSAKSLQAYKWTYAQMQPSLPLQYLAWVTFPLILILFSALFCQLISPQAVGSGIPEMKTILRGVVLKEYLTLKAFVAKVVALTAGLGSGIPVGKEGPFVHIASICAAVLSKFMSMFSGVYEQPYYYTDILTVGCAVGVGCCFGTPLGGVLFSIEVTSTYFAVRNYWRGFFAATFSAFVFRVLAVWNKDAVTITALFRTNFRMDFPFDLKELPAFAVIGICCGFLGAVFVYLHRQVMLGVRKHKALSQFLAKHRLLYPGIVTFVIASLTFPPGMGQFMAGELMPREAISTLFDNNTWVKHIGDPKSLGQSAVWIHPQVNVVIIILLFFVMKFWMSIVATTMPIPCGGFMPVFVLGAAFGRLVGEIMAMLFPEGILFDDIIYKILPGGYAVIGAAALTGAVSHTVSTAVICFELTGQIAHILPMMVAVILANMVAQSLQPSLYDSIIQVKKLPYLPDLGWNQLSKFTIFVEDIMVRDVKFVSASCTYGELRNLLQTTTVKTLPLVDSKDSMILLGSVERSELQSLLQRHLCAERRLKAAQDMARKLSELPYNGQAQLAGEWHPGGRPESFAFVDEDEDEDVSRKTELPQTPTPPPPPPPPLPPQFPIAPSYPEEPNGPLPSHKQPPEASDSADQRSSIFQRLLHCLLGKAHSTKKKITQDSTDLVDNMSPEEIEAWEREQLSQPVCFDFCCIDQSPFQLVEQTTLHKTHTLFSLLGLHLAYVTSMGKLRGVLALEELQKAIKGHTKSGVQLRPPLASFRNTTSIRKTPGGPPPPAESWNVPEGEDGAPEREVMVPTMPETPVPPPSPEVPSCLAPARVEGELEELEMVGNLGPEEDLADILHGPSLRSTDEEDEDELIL
* = called active by the depositor.

How did Cc1ccc(O)c(CNc2nc3ccccc3n2C(C)C)c1 do in these assays?
ANO1 activ: inactive; KCNK9 block: inactive; TMEM16A inh: inactive; Kir21 block: 0.42; KCNK3 inh: inactive

What do the screens show for `COCCCNc1nc2ccccc2nc1NS(=O)(=O)c1cc(Cl)ccc1Cl`?
ANO1 activ: inactive; KCNK9 block: inactive; TMEM16A inh: 25*; Kir21 block: 0.33; KCNK3 inh: inactive; TMEM16A reconf: 16%*; TMEM16A Ca cntr: inactive; Parental YFP cnt: -0.86; ClC-1 rat inh: -12

Results for C=C(C)Cc1c(C)c(C#N)c2[nH]c3ccccc3n2c1=O ?
ANO1 activ: inactive; KCNK9 block: inactive; TMEM16A inh: inactive; Kir21 block: -0.17; KCNK3 inh: inactive

What do the screens show for `c1ccc(CN2CCN(c3ncnc4c3[nH]c3ccccc34)CC2)cc1`?
ANO1 activ: inactive; KCNK9 block: inactive; TMEM16A inh: 100*; Kir21 block: -0.57; KCNK3 inh: inactive; TMEM16A reconf: 19%*; TMEM16A Ca cntr: inactive; Parental YFP cnt: -0.99; ClC-1 rat inh: -24

Results for CCCCC1(C)OC(=O)C(=Cc2ccc(N(C)C)cc2)C(=O)O1 (stereo not drawn) ?
ANO1 activ: inactive; KCNK9 block: inactive; TMEM16A inh: inactive; Kir21 block: 1.5; KCNK3 inh: inactive; TMEM16A reconf: 22%*; TMEM16A Ca cntr: inactive; Parental YFP cnt: -0.88; ClC-1 rat inh: -12

How did CCOC(=O)Cc1ccc(NC(=O)c2ccc(C(C)(C)C)cc2)cc1 do in these assays?
ANO1 activ: inactive; KCNK9 block: inactive; TMEM16A inh: 100*; Kir21 block: 0.72; KCNK3 inh: inactive; TMEM16A reconf: 32%*; TMEM16A Ca cntr: inactive; Parental YFP cnt: -0.91; ClC-1 rat inh: 4

What do the screens show for `CN1/C(=C\C(=O)COc2ccc3c(c2)OCO3)C(C)(C)c2ccccc21`?
ANO1 activ: inactive; KCNK9 block: -8*; TMEM16A inh: inactive; Kir21 block: -0.19; KCNK3 inh: inactive; TMEM16A reconf: inactive; TMEM16A Ca cntr: inactive; Parental YFP cnt: -0.73; ClC-1 rat inh: 4

What do the screens show for `O=C(Nc1ccon1)Nc1cccc(Cl)c1Cl`?
ANO1 activ: inactive; KCNK9 block: inactive; TMEM16A inh: inactive; Kir21 block: -2.2; KCNK3 inh: inactive

What do the screens show for `CCOC(=O)c1ccc(N/C(=N\S(=O)(=O)c2ccc(F)cc2F)c2ccccc2)cc1`?
ANO1 activ: inactive; KCNK9 block: inactive; TMEM16A inh: inactive; Kir21 block: -0.74; KCNK3 inh: inactive

Results for C[C@H](CO)N1C[C@H](C)[C@@H](CN(C)S(=O)(=O)c2cn(C)cn2)Oc2c(NC(=O)Nc3ccc4c(c3)OCO4)cccc2C1=O ?
ANO1 activ: inactive; KCNK3 inh: inactive

What do the screens show for `NC(N)=N/N=C/c1ccc2cccc(OCc3ccccc3)c2n1`?
ANO1 activ: inactive; KCNK9 block: inactive; TMEM16A inh: 25*; Kir21 block: -5.3*; KCNK3 inh: inactive; TMEM16A reconf: inactive; TMEM16A Ca cntr: inactive; Parental YFP cnt: -1; ClC-1 rat inh: -14

Results for Nc1nc2ccccc2n1CCOc1ccc(Cl)cc1 ?
ANO1 activ: inactive; KCNK9 block: inactive; TMEM16A inh: inactive; Kir21 block: -1.1; KCNK3 inh: inactive

How did CCOC(=O)N1CCN(Cc2nc(N)nc(Nc3ccc(Oc4ccccc4)cc3)n2)CC1 do in these assays?
ANO1 activ: inactive; TMEM16A inh: 25*; KCNK3 inh: inactive; TMEM16A reconf: 17%*; TMEM16A Ca cntr: inactive; Parental YFP cnt: -1.1; ClC-1 rat inh: -5

What do the screens show for `OC(CNC1CCCC1)COc1ccc(-c2ccccc2)cc1` (stereo not drawn)?
ANO1 activ: inactive; KCNK9 block: inactive; TMEM16A inh: inactive; Kir21 block: -3.1; KCNK3 inh: inactive

Results for CCC(Oc1ccccc1)C(=O)Nc1nnc(C(F)(F)F)s1 (stereo not drawn) ?
ANO1 activ: inactive; TMEM16A inh: 100*; KCNK3 inh: inactive; TMEM16A reconf: 20%*; TMEM16A Ca cntr: inactive; Parental YFP cnt: -0.97; ClC-1 rat inh: -20

How did Cc1cc(Cl)ccc1OCC(=O)Nc1ccccc1N1CCOCC1 do in these assays?
ANO1 activ: inactive; KCNK9 block: inactive; TMEM16A inh: 100*; Kir21 block: -4.1; KCNK3 inh: inactive; TMEM16A reconf: 22%*; TMEM16A Ca cntr: inactive; Parental YFP cnt: -0.99; ClC-1 rat inh: -15

Results for Cc1cc(NC(=O)CN2CCc3ccccc3C2)nc2c1c(=O)oc1ccccc12 ?
ANO1 activ: inactive; KCNK9 block: inactive; TMEM16A inh: inactive; Kir21 block: -1.7; KCNK3 inh: inactive

How did O=C(OCCNc1nc(-c2ccccc2)nc2ccccc12)c1cccnc1 do in these assays?
ANO1 activ: inactive; KCNK9 block: inactive; TMEM16A inh: inactive; Kir21 block: -1.5; KCNK3 inh: inactive

How did O=C(c1cccc(C(F)(F)F)c1)N1CCC(O)(CS(=O)(=O)Cc2ccccc2)CC1 do in these assays?
ANO1 activ: inactive; KCNK9 block: inactive; TMEM16A inh: 100*; Kir21 block: -0.05; KCNK3 inh: inactive; TMEM16A reconf: inactive; TMEM16A Ca cntr: inactive; Parental YFP cnt: -1.1; ClC-1 rat inh: -3

What do the screens show for `CN1CCN(/N=C/c2ccc(N(c3ccccc3)c3ccccc3)cc2)CC1`?
ANO1 activ: inactive; KCNK9 block: inactive; TMEM16A inh: 100*; Kir21 block: -0.13; KCNK3 inh: inactive; TMEM16A reconf: 32%*; TMEM16A Ca cntr: inactive; Parental YFP cnt: -0.93; ClC-1 rat inh: -3

Results for COC(=O)[C@H](CC(C)C)NC(=O)NC1CCCCC1C (stereo partly drawn) ?
ANO1 activ: inactive; KCNK9 block: inactive; TMEM16A inh: 25*; Kir21 block: -0.53; KCNK3 inh: inactive; TMEM16A reconf: inactive; TMEM16A Ca cntr: inactive; Parental YFP cnt: -1; ClC-1 rat inh: -10

How did COc1cc(OC)cc(C(=O)Nc2ccccc2C(=O)NC2CC2)c1 do in these assays?
ANO1 activ: inactive; KCNK3 inh: inactive

What do the screens show for `CCOC(=O)COc1ccc(S(=O)(=O)NCc2ccncc2)cc1`?
ANO1 activ: inactive; KCNK9 block: inactive; TMEM16A inh: inactive; Kir21 block: -0.01; KCNK3 inh: inactive
